Targets with a hit are over-represented here; the source holds about 6,500 in all. About 2% of all pairs of compound and target were hits.
What follows are targets tested with COC(=O)C#Cc1ccccc1 [methyl 3-phenylpropiolate] (assay: log2 ratio of iodoacetamide-alkyne labeling of the cysteine site, DMSO over compound (competition); higher = stronger covalent engagement of the cysteine by the compound, active = 1 or more). Conditions: 500 µM; treatment time 1 h; system: HEK293T cell lysate.
Outline: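 The log2 competition ratio per cysteine is defined as mean reporter intensity in control channels over mean reporter intensity in compound channels. Lysate from HEK293T cells (2 mg/mL) received electrophile (500 µM) or vehicle for 1 h at ambient temperature, followed by iodoacetamide alkyne for 1 h. Samples were clicked to sCIP-TMT reagents, pooled, trypsin-digested overnight at 37 °C, streptavidin-enriched, acid-eluted and run on Orbitrap Eclipse LC-MS/MS with FAIMS, with quantification in FragPipe. Three replicates with duplicate channels were used, and any cysteine quantified in only one replicate was excluded.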

Sequence of UniProt Q14697 (Q14697 whole entry, looked up): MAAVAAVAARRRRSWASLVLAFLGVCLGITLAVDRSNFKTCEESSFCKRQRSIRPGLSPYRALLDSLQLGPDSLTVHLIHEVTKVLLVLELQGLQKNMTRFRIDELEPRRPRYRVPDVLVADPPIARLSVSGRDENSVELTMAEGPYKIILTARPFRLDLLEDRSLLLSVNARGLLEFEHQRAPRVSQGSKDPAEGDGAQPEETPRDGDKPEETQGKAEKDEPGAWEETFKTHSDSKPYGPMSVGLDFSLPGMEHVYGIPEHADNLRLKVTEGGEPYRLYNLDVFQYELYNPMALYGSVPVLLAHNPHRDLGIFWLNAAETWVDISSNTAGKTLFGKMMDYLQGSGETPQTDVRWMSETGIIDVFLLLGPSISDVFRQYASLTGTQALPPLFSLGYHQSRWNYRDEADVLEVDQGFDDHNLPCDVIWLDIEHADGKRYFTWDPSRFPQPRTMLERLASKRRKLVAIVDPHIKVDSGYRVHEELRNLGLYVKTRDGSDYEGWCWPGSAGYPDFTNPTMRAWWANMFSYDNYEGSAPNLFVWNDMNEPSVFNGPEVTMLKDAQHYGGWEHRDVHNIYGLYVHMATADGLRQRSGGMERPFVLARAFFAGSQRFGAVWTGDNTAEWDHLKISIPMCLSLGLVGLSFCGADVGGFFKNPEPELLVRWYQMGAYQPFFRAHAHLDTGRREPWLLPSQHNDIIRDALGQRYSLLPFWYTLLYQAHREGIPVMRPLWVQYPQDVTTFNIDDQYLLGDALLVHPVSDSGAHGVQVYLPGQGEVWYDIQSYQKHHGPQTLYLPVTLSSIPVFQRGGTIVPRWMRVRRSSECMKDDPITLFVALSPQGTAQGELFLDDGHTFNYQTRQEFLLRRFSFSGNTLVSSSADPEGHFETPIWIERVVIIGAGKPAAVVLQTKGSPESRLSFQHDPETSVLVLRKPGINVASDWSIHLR
Sequence of UniProt Q13144 (Q13144 whole entry, looked up): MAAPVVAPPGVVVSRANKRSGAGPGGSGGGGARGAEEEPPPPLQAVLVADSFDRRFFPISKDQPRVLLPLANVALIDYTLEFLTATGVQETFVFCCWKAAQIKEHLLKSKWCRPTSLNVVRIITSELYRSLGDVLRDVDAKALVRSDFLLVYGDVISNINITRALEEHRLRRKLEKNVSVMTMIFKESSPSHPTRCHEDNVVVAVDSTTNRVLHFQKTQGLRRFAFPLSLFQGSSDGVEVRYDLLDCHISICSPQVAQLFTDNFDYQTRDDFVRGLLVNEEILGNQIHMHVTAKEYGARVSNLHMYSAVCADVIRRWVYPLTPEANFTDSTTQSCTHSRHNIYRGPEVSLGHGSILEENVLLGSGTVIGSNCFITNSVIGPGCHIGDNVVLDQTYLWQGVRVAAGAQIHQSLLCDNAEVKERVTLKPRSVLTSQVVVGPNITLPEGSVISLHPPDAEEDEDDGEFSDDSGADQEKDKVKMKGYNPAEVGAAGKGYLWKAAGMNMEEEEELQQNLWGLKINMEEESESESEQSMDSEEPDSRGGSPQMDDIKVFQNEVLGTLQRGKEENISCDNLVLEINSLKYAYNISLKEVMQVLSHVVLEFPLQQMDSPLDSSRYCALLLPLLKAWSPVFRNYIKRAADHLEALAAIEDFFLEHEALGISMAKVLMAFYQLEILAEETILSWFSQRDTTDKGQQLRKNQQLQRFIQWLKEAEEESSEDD
Sequence of UniProt Q14781 (Q14781 whole entry, looked up): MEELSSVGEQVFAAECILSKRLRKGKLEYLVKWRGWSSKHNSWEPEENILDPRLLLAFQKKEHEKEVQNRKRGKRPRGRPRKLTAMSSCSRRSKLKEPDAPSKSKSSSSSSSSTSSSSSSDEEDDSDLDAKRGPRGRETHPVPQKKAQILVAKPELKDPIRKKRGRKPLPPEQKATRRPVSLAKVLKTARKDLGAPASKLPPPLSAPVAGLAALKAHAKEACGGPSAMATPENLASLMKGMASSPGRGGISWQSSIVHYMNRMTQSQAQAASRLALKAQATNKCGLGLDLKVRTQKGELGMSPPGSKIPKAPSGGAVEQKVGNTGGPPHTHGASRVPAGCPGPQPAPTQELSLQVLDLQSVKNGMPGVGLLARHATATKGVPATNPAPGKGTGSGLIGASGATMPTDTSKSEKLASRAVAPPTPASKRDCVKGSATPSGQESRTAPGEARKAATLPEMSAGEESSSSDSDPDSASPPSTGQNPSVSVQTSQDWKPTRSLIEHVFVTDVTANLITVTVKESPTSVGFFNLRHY
Sequence of UniProt Q01082 (Q01082 whole entry, looked up): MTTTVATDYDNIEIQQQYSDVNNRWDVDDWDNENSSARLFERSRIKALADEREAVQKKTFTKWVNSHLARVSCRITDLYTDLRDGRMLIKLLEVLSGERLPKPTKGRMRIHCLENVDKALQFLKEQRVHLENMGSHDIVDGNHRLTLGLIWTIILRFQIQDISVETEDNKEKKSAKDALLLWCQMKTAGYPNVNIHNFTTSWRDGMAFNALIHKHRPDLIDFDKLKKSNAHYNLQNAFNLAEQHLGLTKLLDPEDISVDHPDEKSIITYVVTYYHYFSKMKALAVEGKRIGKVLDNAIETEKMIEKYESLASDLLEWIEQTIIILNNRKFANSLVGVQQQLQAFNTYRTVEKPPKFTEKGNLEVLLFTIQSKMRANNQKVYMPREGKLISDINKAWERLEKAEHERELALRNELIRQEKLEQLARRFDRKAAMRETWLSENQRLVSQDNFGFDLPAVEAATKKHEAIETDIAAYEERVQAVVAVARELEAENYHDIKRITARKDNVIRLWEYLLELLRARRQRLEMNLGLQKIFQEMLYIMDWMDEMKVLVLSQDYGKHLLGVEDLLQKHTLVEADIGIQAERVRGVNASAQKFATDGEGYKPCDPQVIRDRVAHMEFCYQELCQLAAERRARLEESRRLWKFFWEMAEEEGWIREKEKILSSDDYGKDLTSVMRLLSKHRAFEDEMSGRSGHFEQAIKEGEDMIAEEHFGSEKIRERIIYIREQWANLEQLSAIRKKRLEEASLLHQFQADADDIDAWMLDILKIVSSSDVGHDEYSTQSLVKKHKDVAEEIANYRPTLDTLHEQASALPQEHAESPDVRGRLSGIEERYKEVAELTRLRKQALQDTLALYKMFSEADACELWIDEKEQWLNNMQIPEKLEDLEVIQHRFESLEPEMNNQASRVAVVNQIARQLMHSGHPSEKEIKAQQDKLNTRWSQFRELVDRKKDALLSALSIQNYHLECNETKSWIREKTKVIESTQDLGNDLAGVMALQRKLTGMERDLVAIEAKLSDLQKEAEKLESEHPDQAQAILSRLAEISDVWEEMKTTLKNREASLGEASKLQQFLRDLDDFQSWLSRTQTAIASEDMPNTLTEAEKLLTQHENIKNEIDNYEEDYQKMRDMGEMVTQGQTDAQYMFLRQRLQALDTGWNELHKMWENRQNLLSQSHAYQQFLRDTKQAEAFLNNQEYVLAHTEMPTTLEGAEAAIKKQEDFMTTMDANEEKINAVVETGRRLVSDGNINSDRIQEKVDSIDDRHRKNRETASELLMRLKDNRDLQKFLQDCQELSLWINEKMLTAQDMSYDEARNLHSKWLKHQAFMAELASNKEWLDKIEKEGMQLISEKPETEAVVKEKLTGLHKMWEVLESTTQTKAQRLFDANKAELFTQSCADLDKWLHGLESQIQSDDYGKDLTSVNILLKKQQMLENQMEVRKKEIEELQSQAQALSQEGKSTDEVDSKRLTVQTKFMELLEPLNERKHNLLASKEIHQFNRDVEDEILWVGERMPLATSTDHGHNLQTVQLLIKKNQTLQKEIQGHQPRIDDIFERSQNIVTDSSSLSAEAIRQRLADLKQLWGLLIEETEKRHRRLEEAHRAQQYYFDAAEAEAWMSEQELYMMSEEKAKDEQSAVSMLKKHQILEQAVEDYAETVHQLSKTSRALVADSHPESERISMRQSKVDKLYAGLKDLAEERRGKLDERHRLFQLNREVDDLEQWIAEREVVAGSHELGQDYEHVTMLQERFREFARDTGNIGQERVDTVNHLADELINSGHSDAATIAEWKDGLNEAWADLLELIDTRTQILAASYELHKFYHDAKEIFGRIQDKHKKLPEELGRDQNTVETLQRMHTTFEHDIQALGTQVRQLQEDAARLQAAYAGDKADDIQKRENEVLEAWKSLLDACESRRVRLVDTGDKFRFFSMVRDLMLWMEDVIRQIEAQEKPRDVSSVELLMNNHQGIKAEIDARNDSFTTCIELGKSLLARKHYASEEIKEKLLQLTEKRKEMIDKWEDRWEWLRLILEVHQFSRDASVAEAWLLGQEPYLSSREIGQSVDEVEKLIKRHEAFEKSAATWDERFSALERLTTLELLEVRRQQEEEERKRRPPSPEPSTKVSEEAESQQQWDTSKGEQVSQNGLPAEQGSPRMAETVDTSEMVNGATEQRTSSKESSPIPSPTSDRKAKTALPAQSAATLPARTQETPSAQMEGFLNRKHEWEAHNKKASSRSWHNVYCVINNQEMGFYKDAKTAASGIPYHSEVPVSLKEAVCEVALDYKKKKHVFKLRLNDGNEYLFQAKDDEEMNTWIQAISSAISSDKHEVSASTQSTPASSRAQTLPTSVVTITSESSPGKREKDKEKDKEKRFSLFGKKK
Sequence of UniProt Q14657 (Q14657 whole entry): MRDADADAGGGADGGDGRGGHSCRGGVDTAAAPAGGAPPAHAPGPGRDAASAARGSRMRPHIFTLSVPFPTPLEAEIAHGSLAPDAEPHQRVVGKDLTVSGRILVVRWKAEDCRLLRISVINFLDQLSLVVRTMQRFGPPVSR
Sequence of UniProt P56589 (P56589 whole entry, looked up): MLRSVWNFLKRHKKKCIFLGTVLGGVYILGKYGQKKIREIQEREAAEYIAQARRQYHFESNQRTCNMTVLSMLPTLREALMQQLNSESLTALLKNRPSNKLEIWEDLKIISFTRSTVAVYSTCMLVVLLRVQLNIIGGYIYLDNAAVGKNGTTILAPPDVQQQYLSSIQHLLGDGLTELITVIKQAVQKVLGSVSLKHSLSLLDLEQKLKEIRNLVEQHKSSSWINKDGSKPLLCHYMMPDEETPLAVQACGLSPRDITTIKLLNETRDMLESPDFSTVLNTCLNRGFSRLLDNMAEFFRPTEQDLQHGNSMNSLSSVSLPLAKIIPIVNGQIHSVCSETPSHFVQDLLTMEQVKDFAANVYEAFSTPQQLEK

Q: How did the “log2 ratio of iodoacetamide-alkyne labeling” value (“log2 ratio” for short) turn out when UniProt P62258_C97 was run?
A: Its value is -0.063 (inactive).

Q: For NUBP1 C31 (UniProt P53384), which “log2 ratio” value is on record?
A: Its value is 0.626 (inactive).

Q: With KIF11 C450 (UniProt P52732) as the target, how does the “log2 ratio” value read?
A: Its value is 0.0207 (inactive).

Q: RPL18 C134 (UniProt Q07020) was tested. Which “log2 ratio” value did it give?
A: The value was 0.213 (inactive).

Q: With PPA1 C274 (UniProt Q15181) as the target, how does the “log2 ratio” value read?
A: The value was 0.425 (inactive).

Q: How did the “log2 ratio” value turn out when EIF2B5 C335 (UniProt Q13144) was run?
A: Its value is 0.267 (inactive).

Q: With GTF2I C80 (UniProt P78347) as the target, how does the “log2 ratio” value read?
A: Its value is 0.0358 (inactive).

Q: COPB1 C248 (UniProt P53618) was tested. Which “log2 ratio” value did it give?
A: Its value is -0.00654 (inactive).

Q: For UniProt Q00341_C683, which “log2 ratio” value is on record?
A: The value was -0.0455 (inactive).

Q: SF3A1 C244 (UniProt Q15459) was tested. Which “log2 ratio” value did it give?
A: The value was 0.0803 (inactive).

Q: Which “log2 ratio” value does the source give for CHAF1A C190 (UniProt Q13111) here?
A: Its value is 1.08 (active).

Q: For UniProt Q02930_C69, which “log2 ratio” value is on record?
A: Its value is 1.09 (active).

Q: How did the “log2 ratio” value turn out when UniProt Q13247_C61 was run?
A: Its value is -0.0753 (inactive).

Q: With ADAR C392 (UniProt P55265) as the target, how does the “log2 ratio” value read?
A: The value was 0.693 (inactive).

Q: How did the “log2 ratio” value turn out when UniProt P60891_C230 was run?
A: The value was 0.704 (inactive).

Q: SPTBN1 C112 (UniProt Q01082) was tested. Which “log2 ratio” value did it give?
A: The value was 0.622 (inactive).

Q: Which “log2 ratio” value does the source give for HNRNPU C497 (UniProt Q00839) here?
A: Its value is 0.211 (inactive).

Q: With UniProt P61978_C184 as the target, how does the “log2 ratio” value read?
A: Its value is 0.0026 (inactive).

Q: With UniProt P68431_C111 as the target, how does the “log2 ratio” value read?
A: The value was 0.142 (inactive).

Q: With PITRM1 C313 (UniProt Q5JRX3) as the target, how does the “log2 ratio” value read?
A: The value was 0.195 (inactive).

Q: How did the “log2 ratio” value turn out when HNRNPUL2 C308 (UniProt Q1KMD3) was run?
A: Its value is 0.826 (inactive).

Q: With P86790_C358 (UniProt P86791+P86790) as the target, how does the “log2 ratio” value read?
A: Its value is 0.213 (inactive).

Q: Which “log2 ratio” value does the source give for ACLY C20 (UniProt P53396) here?
A: Its value is 0.357 (inactive).

Q: With PEX3 C65 (UniProt P56589) as the target, how does the “log2 ratio” value read?
A: The value was 0.385 (inactive).

Q: For CBX2 C340 (UniProt Q14781), which “log2 ratio” value is on record?
A: The value was 0.654 (inactive).

Q: How did the “log2 ratio” value turn out when GANAB C423 (UniProt Q14697) was run?
A: The value was 0.019 (inactive).

Q: How did the “log2 ratio” value turn out when FOXK1 C665 (UniProt P85037) was run?
A: The value was 0.531 (inactive).

Q: For MRPS11 C186 (UniProt P82912), which “log2 ratio” value is on record?
A: The value was 0.527 (inactive).

Q: For LLGL1 C1059 (UniProt Q15334), which “log2 ratio” value is on record?
A: The value was 0.241 (inactive).

Q: With TCOF1 C1298 (UniProt Q13428) as the target, how does the “log2 ratio” value read?
A: The value was 0.666 (inactive).

Q: UniProt P78527_C1904 was tested. Which “log2 ratio” value did it give?
A: Its value is 0.286 (inactive).

Q: With UniProt Q00341_C948 as the target, how does the “log2 ratio” value read?
A: The value was 0.167 (inactive).

Q: With LLGL1 C697 (UniProt Q15334) as the target, how does the “log2 ratio” value read?
A: The value was 0.999 (inactive).

Q: How did the “log2 ratio” value turn out when UniProt P98164_C4047 was run?
A: The value was 0.464 (inactive).

Q: For LAGE3 C23 (UniProt Q14657), which “log2 ratio” value is on record?
A: Its value is 0.594 (inactive).

Reference: the supplement of paper PMC11006884
